# Test results: publication PMC7862700, “An all-to-all approach to the identification of sequence-specific readers for epigenetic DNA modifications on cytosine”
# What was measured:
# Test in all cases: DAPPL (digital affinity profiling via proximity ligation, sequencing); 10 mM Tris-HCl pH 7.5, 50 mM NaCl, 1 mM DTT, 4% glycerol, room temperature, 30 min; GST-TFs on glutathione beads, 16-mer random dsDNA library, 0.1% formaldehyde crosslink after washing; high values mean tight binding
# [1] = target: T1, FLI1 (Homo sapiens, UniProt Q01543 1-452); settings: protein: recombinant; tags: N-terminal GST; dsDNA, one strand shown
# T1 sequence: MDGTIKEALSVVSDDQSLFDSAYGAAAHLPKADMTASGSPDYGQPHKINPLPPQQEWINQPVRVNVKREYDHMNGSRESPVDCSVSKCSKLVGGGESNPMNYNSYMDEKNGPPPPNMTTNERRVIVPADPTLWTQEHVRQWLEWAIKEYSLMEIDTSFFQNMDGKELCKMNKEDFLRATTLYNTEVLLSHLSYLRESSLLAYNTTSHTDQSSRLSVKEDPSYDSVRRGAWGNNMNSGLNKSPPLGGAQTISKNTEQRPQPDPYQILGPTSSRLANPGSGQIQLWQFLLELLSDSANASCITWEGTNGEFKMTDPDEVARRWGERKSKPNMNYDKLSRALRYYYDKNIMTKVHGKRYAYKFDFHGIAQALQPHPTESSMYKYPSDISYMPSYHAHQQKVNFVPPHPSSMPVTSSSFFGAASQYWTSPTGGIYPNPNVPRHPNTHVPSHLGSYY
# How it was run: (§1)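 Human transcription factors were made in yeast as GST fusions, captured on glutathione beads and barcoded with DNA. With a tag-only sample included, the pool was incubated with 200 nmole of a random double-stranded 16-mer DNA library in Tris/NaCl/DTT/glycerol buffer at room temperature for 30 min, then crosslinked with 0.1% formaldehyde after washing, ligated by proximity, amplified and sequenced. For binding signal, each hexamer's read frequency for a factor is divided by its frequency for the tag-only sample.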
# [2] = target: T2, ELK1 (Homo sapiens, UniProt P19419 1-428); settings: protein: recombinant; tags: N-terminal GST; dsDNA, one strand shown
# T2 sequence: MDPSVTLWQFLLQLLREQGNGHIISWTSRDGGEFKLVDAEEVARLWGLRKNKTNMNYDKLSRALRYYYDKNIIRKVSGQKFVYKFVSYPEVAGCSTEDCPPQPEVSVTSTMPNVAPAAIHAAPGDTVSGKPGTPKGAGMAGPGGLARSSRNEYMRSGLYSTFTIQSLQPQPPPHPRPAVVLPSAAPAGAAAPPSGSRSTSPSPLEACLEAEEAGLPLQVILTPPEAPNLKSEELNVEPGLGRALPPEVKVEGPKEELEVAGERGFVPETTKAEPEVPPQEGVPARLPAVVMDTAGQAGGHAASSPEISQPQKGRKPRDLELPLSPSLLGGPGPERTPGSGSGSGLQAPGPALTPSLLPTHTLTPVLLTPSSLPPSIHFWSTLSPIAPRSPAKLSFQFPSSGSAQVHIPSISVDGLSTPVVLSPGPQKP
# How it was run: as §1
# [3] = target: T3, GABPA (Homo sapiens, UniProt Q06546 1-454); settings: protein: recombinant; tags: N-terminal GST; dsDNA, one strand shown
# T3 sequence: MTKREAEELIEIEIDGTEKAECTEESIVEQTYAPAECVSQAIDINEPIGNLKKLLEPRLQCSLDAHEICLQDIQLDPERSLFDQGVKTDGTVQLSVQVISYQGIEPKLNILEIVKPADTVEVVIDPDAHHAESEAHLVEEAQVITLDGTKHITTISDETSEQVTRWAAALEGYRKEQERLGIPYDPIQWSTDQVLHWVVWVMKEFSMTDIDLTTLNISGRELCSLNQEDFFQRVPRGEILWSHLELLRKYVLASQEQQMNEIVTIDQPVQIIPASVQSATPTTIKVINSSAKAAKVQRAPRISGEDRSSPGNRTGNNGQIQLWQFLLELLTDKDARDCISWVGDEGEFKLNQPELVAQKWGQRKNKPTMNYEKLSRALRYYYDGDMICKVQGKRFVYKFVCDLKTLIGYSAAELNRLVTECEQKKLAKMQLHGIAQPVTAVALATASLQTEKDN
# How it was run: as §1
# [4] = target: T4, ERG (Homo sapiens, UniProt P11308 1-479); settings: protein: recombinant; tags: N-terminal GST; dsDNA, one strand shown
# T4 sequence: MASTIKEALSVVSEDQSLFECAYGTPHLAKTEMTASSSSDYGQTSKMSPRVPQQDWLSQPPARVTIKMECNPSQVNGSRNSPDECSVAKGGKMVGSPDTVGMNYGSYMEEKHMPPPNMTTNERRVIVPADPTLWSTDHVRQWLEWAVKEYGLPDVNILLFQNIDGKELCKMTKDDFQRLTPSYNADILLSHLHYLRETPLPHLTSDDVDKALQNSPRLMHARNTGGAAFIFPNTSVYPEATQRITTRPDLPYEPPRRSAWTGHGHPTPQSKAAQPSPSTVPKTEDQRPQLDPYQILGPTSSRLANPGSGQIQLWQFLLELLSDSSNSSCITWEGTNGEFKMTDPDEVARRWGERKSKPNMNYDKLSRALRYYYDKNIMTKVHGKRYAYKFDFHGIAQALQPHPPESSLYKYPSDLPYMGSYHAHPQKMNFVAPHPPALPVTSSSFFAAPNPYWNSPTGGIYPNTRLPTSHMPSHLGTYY
# How it was run: as §1
# [5] = target: ELF1 (Homo sapiens, UniProt P32519 1-619); settings: protein: recombinant; tags: N-terminal GST; dsDNA, one strand shown
# How it was run: as §1
# [6] = target: T5, EHF (Homo sapiens, UniProt Q9NZC4 1-300); settings: protein: recombinant; tags: N-terminal GST; dsDNA, one strand shown
# T5 sequence: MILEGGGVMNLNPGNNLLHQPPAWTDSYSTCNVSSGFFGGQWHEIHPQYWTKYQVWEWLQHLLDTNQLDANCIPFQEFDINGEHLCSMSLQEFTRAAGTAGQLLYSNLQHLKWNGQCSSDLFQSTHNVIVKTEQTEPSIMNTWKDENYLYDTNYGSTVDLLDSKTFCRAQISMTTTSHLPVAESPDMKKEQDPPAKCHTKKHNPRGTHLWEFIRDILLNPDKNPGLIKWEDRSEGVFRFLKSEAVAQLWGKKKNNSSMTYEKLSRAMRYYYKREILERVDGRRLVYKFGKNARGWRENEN
# How it was run: as §1
# [7] = target: SPI1 (Homo sapiens, UniProt P17947 1-270); settings: protein: recombinant; tags: N-terminal GST; dsDNA, one strand shown
# How it was run: as §1
# [8] = target: SPIB (Homo sapiens, UniProt Q01892 1-262); settings: protein: recombinant; tags: N-terminal GST; dsDNA, one strand shown
# How it was run: as §1
# [9] = target: T6, ELK3 (Homo sapiens, UniProt P41970 1-407); settings: protein: recombinant; tags: N-terminal GST; dsDNA, one strand shown
# T6 sequence: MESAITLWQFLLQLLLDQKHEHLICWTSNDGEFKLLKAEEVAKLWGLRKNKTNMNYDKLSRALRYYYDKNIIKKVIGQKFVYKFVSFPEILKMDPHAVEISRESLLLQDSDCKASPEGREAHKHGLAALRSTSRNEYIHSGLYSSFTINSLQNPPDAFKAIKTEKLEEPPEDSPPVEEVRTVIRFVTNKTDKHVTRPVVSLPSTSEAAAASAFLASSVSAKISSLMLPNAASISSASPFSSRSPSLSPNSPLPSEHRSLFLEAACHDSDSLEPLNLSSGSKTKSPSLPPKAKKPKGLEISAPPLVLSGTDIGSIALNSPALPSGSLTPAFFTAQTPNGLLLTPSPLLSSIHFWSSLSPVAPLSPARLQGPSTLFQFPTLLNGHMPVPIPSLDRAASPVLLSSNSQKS
# How it was run: as §1
# [10] = target: T7, FEV (Homo sapiens, UniProt Q99581 1-238); settings: protein: recombinant; tags: N-terminal GST; dsDNA, one strand shown
# T7 sequence: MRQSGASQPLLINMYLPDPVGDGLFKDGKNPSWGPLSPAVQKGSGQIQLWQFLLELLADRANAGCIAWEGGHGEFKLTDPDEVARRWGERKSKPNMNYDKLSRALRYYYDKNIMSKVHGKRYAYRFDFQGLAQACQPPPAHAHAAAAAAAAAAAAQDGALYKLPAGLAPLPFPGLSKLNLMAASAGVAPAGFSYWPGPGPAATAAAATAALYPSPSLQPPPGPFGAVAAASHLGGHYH
# How it was run: as §1
# [11] = target: ETV5 (Homo sapiens, UniProt P41161 1-510); settings: protein: recombinant; tags: N-terminal GST; dsDNA, one strand shown
# How it was run: as §1
# [12] = target: HSF1 (Homo sapiens, UniProt Q00613 1-529); settings: protein: recombinant; tags: N-terminal GST; chain copies: 3; dsDNA, one strand shown
# How it was run: as §1
# [13] = target: T8, SPIC (Homo sapiens, UniProt Q8N5J4 1-248); settings: protein: recombinant; tags: N-terminal GST; dsDNA, one strand shown
# T8 sequence: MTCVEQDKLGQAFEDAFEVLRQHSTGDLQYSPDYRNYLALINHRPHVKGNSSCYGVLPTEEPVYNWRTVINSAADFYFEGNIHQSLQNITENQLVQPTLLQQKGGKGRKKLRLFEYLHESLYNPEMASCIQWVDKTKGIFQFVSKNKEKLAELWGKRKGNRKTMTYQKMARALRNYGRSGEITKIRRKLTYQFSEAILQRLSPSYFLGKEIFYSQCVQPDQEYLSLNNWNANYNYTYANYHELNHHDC
# How it was run: as §1
# [14] = target: ELF4 (Homo sapiens, UniProt Q99607 1-663); settings: protein: recombinant; tags: N-terminal GST; dsDNA, one strand shown
# How it was run: as §1
# [15] = target: T9, ELK4 (Homo sapiens, UniProt P28324-2 1-405); settings: protein: recombinant; tags: N-terminal GST; dsDNA, one strand shown
# T9 sequence: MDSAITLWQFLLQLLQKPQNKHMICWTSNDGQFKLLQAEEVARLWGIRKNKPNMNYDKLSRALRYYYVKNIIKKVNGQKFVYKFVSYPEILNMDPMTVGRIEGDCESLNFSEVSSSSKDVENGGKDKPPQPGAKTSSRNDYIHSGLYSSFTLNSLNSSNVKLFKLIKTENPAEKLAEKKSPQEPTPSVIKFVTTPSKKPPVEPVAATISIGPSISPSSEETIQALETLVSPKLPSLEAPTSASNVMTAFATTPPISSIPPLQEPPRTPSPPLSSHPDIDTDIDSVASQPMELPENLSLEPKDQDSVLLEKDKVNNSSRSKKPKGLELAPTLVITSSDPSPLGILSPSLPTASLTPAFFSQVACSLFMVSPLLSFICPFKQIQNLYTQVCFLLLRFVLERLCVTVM
# How it was run: as §1
# [16] = target: T10, ETV2 (Homo sapiens, UniProt O00321 1-342); settings: protein: recombinant; tags: N-terminal GST; dsDNA, one strand shown
# T10 sequence: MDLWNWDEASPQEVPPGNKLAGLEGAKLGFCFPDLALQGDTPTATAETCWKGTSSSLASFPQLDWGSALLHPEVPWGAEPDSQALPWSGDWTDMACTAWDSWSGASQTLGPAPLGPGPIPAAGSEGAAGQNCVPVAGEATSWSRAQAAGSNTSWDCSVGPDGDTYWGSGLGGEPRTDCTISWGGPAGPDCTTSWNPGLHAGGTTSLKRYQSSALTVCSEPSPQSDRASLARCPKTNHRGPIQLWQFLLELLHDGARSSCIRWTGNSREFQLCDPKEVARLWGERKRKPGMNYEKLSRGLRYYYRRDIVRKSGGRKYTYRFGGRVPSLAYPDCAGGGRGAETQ
# How it was run: as §1
# [17] = target: T11, ELF3 (Homo sapiens, UniProt P78545 1-371); settings: protein: recombinant; tags: N-terminal GST; dsDNA, one strand shown
# T11 sequence: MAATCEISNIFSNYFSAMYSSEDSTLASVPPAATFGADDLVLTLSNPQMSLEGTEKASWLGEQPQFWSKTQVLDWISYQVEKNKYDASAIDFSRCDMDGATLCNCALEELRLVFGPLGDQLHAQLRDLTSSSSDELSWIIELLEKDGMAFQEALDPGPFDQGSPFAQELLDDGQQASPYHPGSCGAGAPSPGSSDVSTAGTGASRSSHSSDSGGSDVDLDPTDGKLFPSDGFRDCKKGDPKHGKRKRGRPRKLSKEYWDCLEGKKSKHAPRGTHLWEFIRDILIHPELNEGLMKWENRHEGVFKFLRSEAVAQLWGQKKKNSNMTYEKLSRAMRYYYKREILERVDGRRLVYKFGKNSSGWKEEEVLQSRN
# How it was run: as §1
# [18] = target: CRX (Homo sapiens, UniProt O43186 1-299); settings: protein: recombinant; tags: N-terminal GST; dsDNA, one strand shown
# How it was run: as §1
# [19] = target: ETV1 (Homo sapiens, UniProt P50549 1-477); settings: protein: recombinant; tags: N-terminal GST; dsDNA, one strand shown
# How it was run: as §1
# Sequence of ELF4 (Q99607 whole entry): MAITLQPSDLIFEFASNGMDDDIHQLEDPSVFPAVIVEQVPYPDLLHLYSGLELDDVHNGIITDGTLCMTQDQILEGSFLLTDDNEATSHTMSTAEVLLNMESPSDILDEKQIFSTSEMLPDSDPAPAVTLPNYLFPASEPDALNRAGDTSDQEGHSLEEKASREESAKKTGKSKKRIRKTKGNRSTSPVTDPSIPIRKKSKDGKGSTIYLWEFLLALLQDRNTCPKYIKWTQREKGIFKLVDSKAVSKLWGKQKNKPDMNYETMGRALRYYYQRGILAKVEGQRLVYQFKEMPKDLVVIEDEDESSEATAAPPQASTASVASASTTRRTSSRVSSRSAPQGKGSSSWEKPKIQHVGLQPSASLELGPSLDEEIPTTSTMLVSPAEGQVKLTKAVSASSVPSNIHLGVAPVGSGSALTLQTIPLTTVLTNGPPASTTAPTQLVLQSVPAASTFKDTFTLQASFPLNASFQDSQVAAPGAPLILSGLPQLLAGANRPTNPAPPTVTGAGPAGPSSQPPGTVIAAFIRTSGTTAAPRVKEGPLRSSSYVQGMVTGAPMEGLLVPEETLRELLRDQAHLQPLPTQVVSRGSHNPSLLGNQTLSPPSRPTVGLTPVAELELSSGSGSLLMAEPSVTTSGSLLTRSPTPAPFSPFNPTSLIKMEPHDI
# Sequence of CRX (O43186 whole entry): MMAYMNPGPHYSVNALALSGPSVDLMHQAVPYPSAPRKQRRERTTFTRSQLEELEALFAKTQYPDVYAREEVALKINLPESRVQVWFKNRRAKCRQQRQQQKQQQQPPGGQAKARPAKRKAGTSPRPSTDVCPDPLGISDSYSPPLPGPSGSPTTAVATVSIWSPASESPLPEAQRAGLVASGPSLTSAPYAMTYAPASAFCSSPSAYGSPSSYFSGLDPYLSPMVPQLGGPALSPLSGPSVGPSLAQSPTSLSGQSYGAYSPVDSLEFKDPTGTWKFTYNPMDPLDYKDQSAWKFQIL
# Sequence of HSF1 (Q00613 whole entry): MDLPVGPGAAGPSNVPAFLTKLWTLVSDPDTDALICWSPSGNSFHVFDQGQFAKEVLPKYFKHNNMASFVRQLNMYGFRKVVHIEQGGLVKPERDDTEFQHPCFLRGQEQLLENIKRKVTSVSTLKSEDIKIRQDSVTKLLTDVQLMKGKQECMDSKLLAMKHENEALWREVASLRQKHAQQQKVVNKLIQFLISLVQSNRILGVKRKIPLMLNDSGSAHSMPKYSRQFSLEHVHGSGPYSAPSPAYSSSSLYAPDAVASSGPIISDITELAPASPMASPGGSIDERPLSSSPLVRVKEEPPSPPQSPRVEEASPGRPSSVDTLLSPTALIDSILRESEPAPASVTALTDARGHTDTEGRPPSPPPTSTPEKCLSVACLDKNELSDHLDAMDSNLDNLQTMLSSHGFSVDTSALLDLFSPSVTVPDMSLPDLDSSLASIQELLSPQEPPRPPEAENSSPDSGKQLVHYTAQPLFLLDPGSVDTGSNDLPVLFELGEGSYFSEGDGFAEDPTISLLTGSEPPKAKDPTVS
# Sequence of ETV1 (P50549 whole entry): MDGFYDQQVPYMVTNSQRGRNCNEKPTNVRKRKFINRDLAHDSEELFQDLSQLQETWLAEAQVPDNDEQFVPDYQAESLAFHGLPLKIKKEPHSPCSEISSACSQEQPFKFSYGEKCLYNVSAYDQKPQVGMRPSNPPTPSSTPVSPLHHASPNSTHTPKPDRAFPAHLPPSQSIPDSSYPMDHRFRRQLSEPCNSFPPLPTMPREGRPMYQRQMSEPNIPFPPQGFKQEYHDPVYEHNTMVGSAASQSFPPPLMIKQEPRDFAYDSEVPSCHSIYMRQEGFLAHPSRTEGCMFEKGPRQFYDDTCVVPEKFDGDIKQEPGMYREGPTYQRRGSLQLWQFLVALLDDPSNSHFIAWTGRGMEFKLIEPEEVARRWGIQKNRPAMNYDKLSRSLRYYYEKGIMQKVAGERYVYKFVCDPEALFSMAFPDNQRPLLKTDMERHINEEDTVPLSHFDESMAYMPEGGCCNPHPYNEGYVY
# Sequence of ETV5 (P41161 whole entry): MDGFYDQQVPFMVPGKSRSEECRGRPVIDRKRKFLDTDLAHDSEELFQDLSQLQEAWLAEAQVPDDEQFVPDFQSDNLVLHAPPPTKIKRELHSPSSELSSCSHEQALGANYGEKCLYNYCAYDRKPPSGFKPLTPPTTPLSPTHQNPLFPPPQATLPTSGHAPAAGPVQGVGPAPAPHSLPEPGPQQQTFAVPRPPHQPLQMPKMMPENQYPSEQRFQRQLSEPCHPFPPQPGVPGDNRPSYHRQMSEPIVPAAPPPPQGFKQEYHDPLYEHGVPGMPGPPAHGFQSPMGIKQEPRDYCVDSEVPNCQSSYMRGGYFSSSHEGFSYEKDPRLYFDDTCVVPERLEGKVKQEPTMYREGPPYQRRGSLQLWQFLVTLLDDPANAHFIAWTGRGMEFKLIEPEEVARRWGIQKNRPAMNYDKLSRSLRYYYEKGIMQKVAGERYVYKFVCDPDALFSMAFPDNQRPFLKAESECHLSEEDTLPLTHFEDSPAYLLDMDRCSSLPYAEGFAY
# Sequence of ELF1 (P32519 whole entry): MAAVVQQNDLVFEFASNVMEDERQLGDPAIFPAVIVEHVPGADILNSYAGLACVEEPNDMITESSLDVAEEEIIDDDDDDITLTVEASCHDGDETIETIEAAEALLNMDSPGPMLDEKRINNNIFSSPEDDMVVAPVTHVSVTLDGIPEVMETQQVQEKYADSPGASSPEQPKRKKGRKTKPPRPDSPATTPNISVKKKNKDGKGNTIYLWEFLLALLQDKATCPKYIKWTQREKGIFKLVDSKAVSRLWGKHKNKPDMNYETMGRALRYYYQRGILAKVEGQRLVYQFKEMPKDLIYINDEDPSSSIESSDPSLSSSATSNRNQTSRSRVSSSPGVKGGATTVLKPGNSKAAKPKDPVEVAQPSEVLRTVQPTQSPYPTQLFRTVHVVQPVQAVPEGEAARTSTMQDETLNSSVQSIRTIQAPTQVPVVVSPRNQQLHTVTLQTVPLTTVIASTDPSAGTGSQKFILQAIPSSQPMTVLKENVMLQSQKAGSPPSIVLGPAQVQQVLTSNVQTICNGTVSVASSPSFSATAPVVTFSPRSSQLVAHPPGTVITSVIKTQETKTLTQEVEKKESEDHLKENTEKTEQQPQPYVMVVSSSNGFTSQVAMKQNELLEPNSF
# Sequence of SPIB (Q01892 whole entry): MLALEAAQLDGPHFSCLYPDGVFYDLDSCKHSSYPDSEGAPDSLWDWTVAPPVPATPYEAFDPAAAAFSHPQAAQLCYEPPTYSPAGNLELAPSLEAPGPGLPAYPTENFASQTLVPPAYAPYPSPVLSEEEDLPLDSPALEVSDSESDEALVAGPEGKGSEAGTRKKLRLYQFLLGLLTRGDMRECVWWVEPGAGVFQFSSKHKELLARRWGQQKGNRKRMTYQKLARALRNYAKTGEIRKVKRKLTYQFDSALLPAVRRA
sequence,measurement,setting,value
CTCTAA,binding signal,[1],"1.3 fold enrichment (6-mer frequency, TF over GST control)"
same,binding signal,[2],"1.33 fold enrichment (6-mer frequency, TF over GST control)"
same,binding signal,[3],"1.28 fold enrichment (6-mer frequency, TF over GST control)"
same,binding signal,[4],"1.32 fold enrichment (6-mer frequency, TF over GST control)"
same,binding signal,[5],"1.37 fold enrichment (6-mer frequency, TF over GST control)"
same,binding signal,[6],"1.41 fold enrichment (6-mer frequency, TF over GST control)"
same,binding signal,[7],"1.35 fold enrichment (6-mer frequency, TF over GST control)"
same,binding signal,[8],"1.25 fold enrichment (6-mer frequency, TF over GST control)"
same,binding signal,[9],"1.43 fold enrichment (6-mer frequency, TF over GST control)"
same,binding signal,[10],"1.29 fold enrichment (6-mer frequency, TF over GST control)"
same,binding signal,[11],"1.37 fold enrichment (6-mer frequency, TF over GST control)"
same,binding signal,[12],"1.49 fold enrichment (6-mer frequency, TF over GST control)"
same,binding signal,[13],"1.6 fold enrichment (6-mer frequency, TF over GST control)"
same,binding signal,[14],"1.31 fold enrichment (6-mer frequency, TF over GST control)"
same,binding signal,[15],"1.22 fold enrichment (6-mer frequency, TF over GST control)"
same,binding signal,[16],"1.37 fold enrichment (6-mer frequency, TF over GST control)"
same,binding signal,[17],"1.5 fold enrichment (6-mer frequency, TF over GST control)"
same,binding signal,[18],"2 fold enrichment (6-mer frequency, TF over GST control)"
same,binding signal,[19],"1.32 fold enrichment (6-mer frequency, TF over GST control)"
